Experimental data taken from PubChem BioAssay (NCATS).
Inconclusive results are not listed. A call without a number means that no potency is given here. Activity calls are given as the source filed them. Calls come from the whole dose curve; as a rule, active = well fitted cell-killing curve with a large enough effect; inconclusive = small, poorly fitted or top-dose-only effect; inactive = flat fitted curve, though single readings scatter.

Assay: qHTS of pediatric cancer cell lines to identify multiple opportunities for drug repurposing: Primary screen for DAOY cells (AID 1347090); note: nearly all actives have a fitted effect of over 55% in size
Conditions: DAOY medulloblastoma viability, CellTiter-Glo luminescence, 48 h; series mostly up to 46 µM
From the text: Drug repurposing or repositioning has been offered as a strategy for drug development in oncology programs. This approach has special potential for childhood cancers and other rare or orphan diseases, where the expected return on new drug development has been a disincentive to pharmaceuticals.
In this project we exploit the poly-pharmacology of drugs to discover new indications via phenotypic screening of a panel of 19 well-characterized cell lines derived from solid tumors seen in children and adolescents. The goal is to identify approved drugs with previously unrecognized anticancer properties that has the potential to reveal new mechanisms and biological processes involved in carcinogenesis or drug resistance. We employed a titration-based paradigm (quantitative high-throughput screening or qHTS), where all compounds were tested at multiple concentrations for their effect on cell viability. Concentration-response curves (CRCs) were derived directly from the primary screen, and both potency and efficacy values were used to identify compounds with robust bioactivity profiles. We screened the NIH Chemical Genomics Center (NCGC) Pharmaceutical Collection (NPC) and Mechanism Interrogation Plate (MIPE) small molecule collections of approved and investigational compounds against these cell lines; and measured metabolically active cells after 48 hours of compound treatment as a proxy for cell viability.
Assay Submitter: Nathalia J. Martinez, National Center for Advancing Translational Sciences, National Institutes of Health, Rockville, MD, USA; email: natalia.martinez@nih.gov
[1] Shen, M et al. Quantitative high-throughput phenotypic screening of pediatric cancer cell lines identifies multiple opportunities for drug repurposing. Oncotarget 2017 Dec 19;9(4):4758-4772. PMID 29435139.
The cells were obtained from University of North Carolina (UNC), Pediatric Preclinical Testing Program (PPT), and Coriell Institute (CI).
qHTS cell viability assay:
Cells were assayed in growth media at a density of 500-1,000 cells/well. Five microliters of cells were dispensed into 1,536-well, white, solid-bottom, TC-treated plates (Greiner Bio One) using a multidrop dispenser and incubated at 37 degrees C, 5% CO2, under a humidified atmosphere for 5 hours. Twenty-three nanoliters of compounds and controls (neutral control DMSO or positive control bortezomib at final concentration of 2.3 µM) were subsequently transferred by Kalypsys pintool. For primary screens, the MIPE collection was tested at 11-point dilutions (final concentrations range from 0.78 nM to 46 µM) and the NPC collection at 8-point dilutions (final concentrations range from 0.59 nM to 46 µM). Compounds tested in follow-up screens were assayed at 11-point dilutions. Cells were incubated for 48 hours, followed by addition of 3 uL of CellTiter-Glo (Promega). After a 15 min incubation at room temperature, samples were analyzed for luminescence intensity using a ViewLux High-throughput CCD imager equipped with clear filters.
Potency is the fitted concentration of half-maximal effect.

Compound	Potency
CN1CCN(c2cc3c(cc2F)c(=O)c(C(=O)O)cn3-c2ccc(F)cc2)CC1	inactive
Cc1cccc(C)c1NC(=O)c1ccccc1C(=O)O	inactive
CC1(C)OC[C@@H]2O[C@@]3(C(=O)O)OC(C)(C)O[C@H]3[C@@H]2O1	inactive
O=C1C(CCS(=O)c2ccccc2)C(=O)N(c2ccccc2)N1c1ccccc1 (stereo not given)	inactive
CC(=O)O[C@]1(C(C)=O)CC[C@H]2[C@@H]3C=C(Cl)C4=CC(=O)CC[C@]4(C)[C@H]3CC[C@@]21C	inactive
O=S(=O)(O)c1ccc(O)cc1	inactive
CN(CCCN1c2ccccc2CCc2ccccc21)CC(=O)c1ccc(Cl)cc1	inactive
CC(=O)Nc1ccc(OC(=O)c2ccccc2OC(C)=O)cc1	inactive
CCCCC(CC)COC(=O)/C=C/c1ccc(OC)cc1 (stereo not given)	inactive
C[N+]12CCC(CC1)C(OC(=O)C(O)(c1ccccc1)c1ccccc1)C2 (stereo not given)	inactive
CN(Cc1ccc(C(C)(C)C)cc1)Cc1cccc2ccccc12	inactive
CCCCc1cc2ccccc2c(OCCN(C)C)n1	inactive
CCN(CC)CCOc1ccc2c(c1)C(=O)c1cc(OCCN(CC)CC)ccc1-2	inactive
C[N+]1(C)CCC(=C(c2ccccc2)c2ccccc2)CC1	inactive
Cc1ccccc1OCC(O)CO (stereo not given)	inactive
Cc1ccc(O)c([C@H](CCN(C(C)C)C(C)C)c2ccccc2)c1	inactive
FC(F)(F)C(F)(F)C(F)(F)C(F)(F)C(F)(F)C(F)(F)C(F)(F)C(F)(F)Br	inactive
CCOc1ccccc1OCCN[C@H](C)Cc1ccc(OC)c(S(N)(=O)=O)c1	inactive
CN1CCN(c2c(F)cc3c(=O)c(C(=O)O)cn4c3c2SCC4)CC1	inactive
COc1cc(C(=O)N2CCCCCCC2)cc(OC)c1OC	inactive

Compound	Potency
O=C(NC1CCN(CCc2c[nH]c3ccccc23)CC1)c1ccccc1	inactive
CC(=C(CCOC(=O)C(C)C)SSC(CCOC(=O)C(C)C)=C(C)N(C=O)Cc1cnc(C)nc1N)N(C=O)Cc1cnc(C)nc1N	inactive
O=C1c2cccc3c2[C@H](CCC3)CN1[C@@H]1CN2CCC1CC2	inactive
COc1ccccc1N1CCN(CCCCNC(=O)c2ccc(-c3ccc(C(C)=O)cc3)cc2)CC1	inactive
CC(C)Cn1cnc2c1c(=O)n(C)c(=O)n2C	inactive
FC1(F)C(F)(F)C(F)(F)C2(F)C(F)(F)C(F)(F)C(F)(F)C(F)(F)C2(F)C1(F)F (stereo not given)	inactive
CO[C@H]1C=CO[C@@]2(C)Oc3c(C)c(O)c4c(O)c(c(/C=N/N5CCN(C)CC5)c(O)c4c3C2=O)NC(=O)/C(C)=C\C=C[C@H](C)[C@H](O)[C@@H](C)[C@@H](O)[C@@H](C)[C@H](OC(C)=O)[C@@H]1C	inactive
COc1ccc(CCN(C)CCCN2CCc3cc(OC)c(OC)cc3CC2=O)cc1OC	inactive
OC[C@H]1O[C@@H]2O[C@H]3[C@H](O)[C@@H](O)[C@@H](O[C@H]4[C@H](O)[C@@H](O)[C@@H](O[C@H]5[C@H](O)[C@@H](O)[C@@H](O[C@H]6[C@H](O)[C@@H](O)[C@@H](O[C@H]7[C@H](O)[C@@H](O)[C@@H](O[C@H]8[C@H](O)[C@@H](O)[C@@H](O[C@H]1[C@H](O)[C@H]2O)O[C@@H]8CO)O[C@@H]7CO)O[C@@H]6CO)O[C@@H]5CO)O[C@@H]4CO)O[C@@H]3CO	inactive
CCOC(=O)Nc1ccc2c(c1)N(C(=O)CCN1CCOCC1)c1ccccc1S2	inactive
CC(=O)Nc1ccc(CC(=O)O)cc1	inactive
CCCCCCCCCCC[C@@H](C[C@@H]1OC(=O)[C@H]1CCCCCC)OC(=O)[C@H](CC(C)C)NC=O	inactive
CCCCC(CC)CN1CN(CC(CC)CCCC)CC(C)(N)C1 (stereo not given)	inactive
COc1cc(C(=S)N2CCOCC2)ccc1O	inactive
COc1ccc(C(Cl)=C(c2ccc(OC)cc2)c2ccc(OC)cc2)cc1	inactive
Cc1cc(-c2ccccc2)nnc1NCCN1CCOCC1	inactive
CCOCCn1c(N2CCCN(C)CC2)nc2ccccc21	inactive
CC(=O)Nc1ccc(OCC(O)CNC(C)C)cc1 (stereo not given)	inactive
CCCCCCCCCCCCOCCOCCOCCOCCOCCOCCOCCOCCOCCO	16.8 µM (active)
C=C[C@H]1CN2CC[C@H]1C[C@@H]2[C@@H](O)c1ccnc2ccc(OC)cc12	inactive
